Measurements reported in PubChem BioAssay (NCATS).
Records with an inconclusive call do not appear. Activity calls are given as the source filed them. Calls follow the shape of the dose curve; as a rule, active = well fitted inhibition curve with a large enough effect; inconclusive = small, poorly fitted or top-dose-only effect; inactive = flat fitted curve, though single readings scatter.

Columns and labels:
Test in all cases: Cytotoxic Profiling of Annotated Libraries Using Quantitative High-Throughput Screening (AID 1296008); also: nearly all actives have a fitted effect of over 60% in size
Conditions in all cases: Five cell lines viability, CellTiter-Glo ATP luminescence, 48-72 h; max response: hits give low values
CRL-7250 = normal cell line; tested on: CRL-7250
Procedure, shortened: (§1)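 Cells exposed to compounds for 48 or 72 hr at 37 degrees Celsius. Viability read as ATP-coupled luminescence with CellTiter-Glo after 10 min at room temperature.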

HEK293 = tested on: HEK293
Procedure, shortened: as §1

HaCat = tested on: HaCat
Procedure, shortened: as §1

KB-3-1 = tested on: KB-3-1
Procedure, shortened: as §1

NIH3T3 = tested on: NIH3T3
Procedure, shortened: as §1

Measured: max response
% is scaled to controls: 0 for no effect and ±100 for the full control effect.

C[C@@H]1C(=O)O[C@H]2[C@H](O)C34[C@H]5C[C@@H](C(C)(C)C)C36[C@@H](OC(=O)[C@@H]6O)O[C@@]4(C(=O)O5)[C@@]12O (stereo not given in full)
inactive: CRL-7250 3.72% | HEK293 -1.33% | HaCat -29.1% | KB-3-1 -3.61% | NIH3T3 -2.5%

CCC(O)(C(=O)OCc1ccccc1NC(=O)CCC(=O)O)C(C)O (stereo not given)
inactive: CRL-7250 | HEK293 -0.446% | HaCat -3.62% | KB-3-1 | NIH3T3 -2.36%

C[C@@H]1O[C@@H](O[C@@H]2[C@@H](O[C@@H]3O[C@@H](C)[C@H](O[C@@H]4OC[C@H](O)[C@H](O[C@@H]5OC[C@@H](O)[C@H](O)[C@H]5O)[C@H]4O)[C@@H](O[C@@H]4OC[C@](O)(CO)[C@H]4O)[C@H]3O)[C@H](OC(=O)[C@]34CCC(C)(C)C[C@H]3C3=CCC5[C@@]6(C)C[C@H](O)[C@H](O[C@@H]7O[C@H](CO[C@@H]8OC[C@H](O)[C@H](O)[C@H]8O)[C@@H](O)[C@H](O)[C@H]7O)C(C)(C)C6CC[C@@]5(C)[C@]3(C)C[C@H]4O)OC[C@H]2O)[C@H](O)[C@H](O)[C@H]1O (stereo not given in full)
inactive: CRL-7250 | HEK293 0.0429% | HaCat 0.757% | KB-3-1 9.59% | NIH3T3 0.953%

C/C=C1\[C@H](O[C@@H]2O[C@H](CO)[C@@H](O)[C@H](O)[C@H]2O)OC=C(C(=O)OC)[C@H]1CC(=O)O
inactive: CRL-7250 -9.39% | HEK293 3.99% | HaCat -13.1% | KB-3-1 -0.621% | NIH3T3 -1.8%
